High-throughput results from PubChem.
This is a sample that favours compounds with a hit; in the whole collection about 10% have one here.
HCT116 bCat-KO – beta-catenin-lacking colon tumor cell growth suppression | HCT116 beta-catenin knockout viability, CellTiter-Glo, 60 h; hits give low values | viability, % at 10 µM | actives 1.5% (n = 140,000) | AID 818;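 active means viability at or under a set limit, the compound median less 4 SD, cut at about 6% in these data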;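 further: 0% = Hyamine 1622 control at 20 µM and 100% = untreated cell control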
Insulin prom inh – TRM-6 insulin promoter activity inhibition; actives 0.9% (n = 130,000); TRM-6 cells (human fetal islet line), insulin promoter-eGFP reporter, imaging; reporter expression induced with tamoxifen; inhibition, % at 2 µM;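 active means inhibition above the mean plus 3 SD, with well images judged a real hit on visual review, cut at about 60% in these data, passing the limit was not always enough; inconclusive means inhibition over the cutoff but images rejected on review; inactive means inhibition not above the cutoff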
p97 ATPase inh – blocks human p97 ATPase activity | recombinant p97 ATPase, Kinase-Glo ATP luminescence, 3 h | actives 0.42% (n = 220,000) | inhibition, % at 8 µM | P55072; in the data active means inhibition above about 15%;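 further: 0% = DMSO vehicle and 100% = wells lacking enzyme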
Target sequence (P55072 whole entry, looked up): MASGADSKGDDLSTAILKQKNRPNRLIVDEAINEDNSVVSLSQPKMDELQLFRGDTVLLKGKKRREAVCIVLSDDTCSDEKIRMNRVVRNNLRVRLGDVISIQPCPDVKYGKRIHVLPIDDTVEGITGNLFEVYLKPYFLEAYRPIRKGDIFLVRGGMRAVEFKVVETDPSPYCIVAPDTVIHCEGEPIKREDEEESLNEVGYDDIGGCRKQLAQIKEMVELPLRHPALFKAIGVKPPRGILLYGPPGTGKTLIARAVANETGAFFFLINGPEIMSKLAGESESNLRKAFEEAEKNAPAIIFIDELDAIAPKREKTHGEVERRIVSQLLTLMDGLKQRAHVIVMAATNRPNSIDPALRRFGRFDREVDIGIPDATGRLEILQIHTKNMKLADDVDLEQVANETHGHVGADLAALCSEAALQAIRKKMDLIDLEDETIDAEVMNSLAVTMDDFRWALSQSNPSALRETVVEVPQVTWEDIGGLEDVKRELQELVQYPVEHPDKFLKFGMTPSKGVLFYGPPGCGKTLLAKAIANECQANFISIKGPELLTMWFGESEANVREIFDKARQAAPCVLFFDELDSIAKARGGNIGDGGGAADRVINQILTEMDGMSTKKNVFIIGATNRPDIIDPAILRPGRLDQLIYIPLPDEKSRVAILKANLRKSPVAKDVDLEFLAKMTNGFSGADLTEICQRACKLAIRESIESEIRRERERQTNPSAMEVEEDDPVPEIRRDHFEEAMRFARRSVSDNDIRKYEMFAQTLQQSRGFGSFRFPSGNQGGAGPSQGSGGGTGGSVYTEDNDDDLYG
PTEN del growth – growth suppressors of cells with PTEN tumor suppressor deletion. actives 1.2% (n = 140,000). viability, % at 10 µM. AID 827. HCT116 PTEN-null viability, CellTiter-Glo, 60 h; hits give low values;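 active means viability at or below a set limit, 4 SD under the median of all tested compounds, cut at about 3.7% in these data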;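 further: PTEN knockout HCT116 line with beta catenin targeted HCT116 as companion control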
ROMK primary – human ROMK K+ channel modulation, primary screen; P48048; Tet-inducible ROMK, thallium flux fluorescence; actives lie on both sides; B-score at 10 µM; actives 2% (n = 130,000); AID 1918;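 active means signal ratio slope over the read window, or its plate-corrected B-score, at least 3 SD from the plate mean, either direction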;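 further: B-score of the F/F0 ratio slope over 7 to 12 s after thallium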
L major viab – inhibitors of Leishmania major promastigote growth; inhibition, % at 10 µM; actives 9% (n = 200,000); Leishmania major promastigotes, resazurin fluorescence viability; AID 1063; in the data active means inhibition above about 50%;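 further: promastigotes grown with compound for 44 hours at 28 °C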
ROMK hit retest – human ROMK channel modulation, retest confirmation; actives 54% (n = 3,000); ROMK thallium flux, fluorescence ratio; hits give low values; shares compounds with ROMK primary; normalized thallium flux (F/F0 slope) at 10 µM;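 active means Flux at 10 µM at least 3 SD below or above vehicle control mean in one or both replicates; inconclusive means no clear call, values can overlap the other calls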
The depositor's hits bear a star; ? = inconclusive; nt = not tested or not shown.

SMILES	HCT116 bCat-KO	Insulin prom inh	p97 ATPase inh	PTEN del growth	ROMK primary	L major viab	ROMK hit retest
CCSc1cc(C)nc2c(-c3ccccc3)cnn12	nt	nt	-2	nt	nt	nt	nt
COc1ccc(C(=O)/C=C/c2ccc(O)cc2)cc1	nt	nt	2	nt	nt	11	nt
O=C(COCC(=O)NCc1ccccc1)NCc1ccccc1	nt	nt	9	nt	-0.96	-6	nt
Cn1c(-c2ccc3c(c2)OCO3)cnc1NCc1cccc(Cl)c1	87	nt	-5	70	-4.8*	93*	0.065*
Cc1cccc(N2C(=O)/C(=C\c3ccc(C(=O)O)cc3)c3ccccc3C2=O)c1	nt	-45	5	nt	-6.4*	16	0.046*
Fc1ccc(-c2nn(-c3ccccc3)cc2CNCc2ccccc2)cc1	nt	nt	-1	nt	-2.6*	80*	0.047*
COc1ccc(Nc2ccc(N3C(=O)CC(C)C3=O)cc2[N+](=O)[O-])cc1OC (centres undefined)	nt	18	5	nt	0.16	-7	nt
CCn1c(/C=C/Nc2ccccc2)[n+](CC)c2cc(Cl)c(Cl)cc21	1.5*	-20	-5	1.3*	-3.9*	100*	0.044*
Cc1ccc(C2CC(=O)NC(SCc3ccccc3)=C2C#N)cc1 (centres undefined)	95	51	-1	93	nt	61*	0.066*
Cc1ccc(-c2csc3ncnc(SCC(=O)Nc4nnc(C)s4)c23)cc1	86	-9	1	102	nt	-7	nt
S=c1[nH]nc(-c2cc(-c3ccccc3)n[nH]2)n1/N=C/C(Br)=C/c1ccccc1	nt	nt	3	nt	nt	nt	nt
CCOc1cc(/C=N/NC(=O)c2ccc(-c3csc(Nc4ccc(C)cc4)n3)cc2)ccc1OCC(=O)O	nt	6	2	nt	3.3*	-6	?
Cn1c(Cc2ccccc2)nnc1SCc1nc2ccccc2c(=O)[nH]1	nt	33	11	nt	2.5	-8	0.086
O=C(c1nnsc1S(=O)c1ccc(Cl)cc1)N1CCOCC1 (centres undefined)	nt	-218	5	nt	-6.3*	100*	0.052*
N#CC1=C(N)NC(SCc2ccc(Br)cc2)=C(C#N)C12CCCCC2	61	-30	1	50	-3.9*	98*	0.077
Cc1ccc(C(=O)C(c2ccccc2)N2Cc3ccccc3C2=N)cc1 (centres undefined)	78	55	-1	78	-3*	99*	0.054*
O=C(O)c1cc(-c2ccc(/C=C3/SC(=S)N(Cc4ccccc4)C3=O)o2)ccc1Cl	nt	nt	4	nt	-4*	4	0.043*
O=C1C2C3C=CC(C3)C2C(=O)N1Nc1c(Cl)cc(Cl)cc1Cl (centres undefined)	nt	-40	-6	nt	-0.057	2	nt
Cc1cc(Cl)ccc1OCc1cn2cccnc2n1	nt	-50	2	nt	4.1*	36	?
CC(C)CCSc1nc2c(c(=O)[nH]c(=O)n2C)n1CCCc1ccccc1	54	nt	-3	49	nt	13	0.072
COc1ccc(/C=N/NC(=O)c2cccc(OC(F)(F)C(F)F)c2)cc1O	80	-29	0	76	1.8*	-7	0.089
CCNC(=S)N/N=C/c1cc(C)n(-c2ccc(Cl)cc2)c1C	nt	nt	0	nt	3*	28	0.084
O=c1oc2ccc3ccccc3c2cc1-c1nnc(-c2cccs2)o1	95	19	2	95	-3*	-2	?
COc1ccc(C2C(C(=O)NCCCN3CCOCC3)c3ccccc3C(=O)N2c2ccc(OC)cc2)cc1 (centres undefined)	nt	nt	2	nt	-0.51	13	nt
O=C(NCc1cccnc1)C(=O)NCC1OCCN1S(=O)(=O)c1ccc(Cl)cc1 (centres undefined)	90	-52	2	90	-0.88	-4	nt
SMILES	HCT116 bCat-KO	Insulin prom inh	p97 ATPase inh	PTEN del growth	ROMK primary	L major viab	ROMK hit retest
CCN(CC)S(=O)(=O)c1ccc(Cl)c(NC(=O)COC(=O)c2cccn2C)c1	nt	nt	-5	nt	2.7*	10	0.073
COc1cc(C(c2c(C)[nH][nH]c2=O)c2c(C)[nH][nH]c2=O)cc([N+](=O)[O-])c1O	nt	nt	4	nt	-0.4	0	nt
Fc1ccccc1COc1ccc(Br)cc1CNCC1CCCO1 (centres undefined)	nt	nt	-4	nt	-1.1	-13	nt
OCCN1C[C@H](O)[C@@H](O)[C@H](O)[C@H]1CO	nt	nt	2	nt	nt	nt	nt
COc1ccc2c(c1)[nH]c1c(N3CCSCC3)ncnc12	nt	nt	9	nt	nt	nt	?
CCOC(=O)Nc1ccc(S(=O)(=O)Nc2nc(C)cc(C)n2)cc1	99	36	5	107	2.4*	-2	0.08
Nn1c(SCc2cc([N+](=O)[O-])cc3c2OCOC3)nnc1-c1cccnc1	nt	nt	4	nt	-0.09	-1	nt
CC(=O)N1CCc2cc(S(=O)(=O)NC(CC(C)C)C(=O)N3CCn4c3nc3ccccc34)ccc21 (centres undefined)	89	10	-4	95	nt	6	nt
C/C=C/C(=O)OCC(=O)Nc1cc(-c2cc(C)c(C)cc2C)nn1-c1ccccc1	84	nt	3	85	-1.3	-3	nt
CC(C)CCNC(=O)CCS(=O)(=O)c1cccc2nonc12	87	nt	0	89	nt	-7	nt
Cc1nc2c(sc3nc4c(cc32)COC(C)(C)C4)c(=O)n1CC(=O)NCc1ccco1	7	-33	-9	11	4.1*	11	0.09
O=C(/C=C/Nc1ccccc1)c1ccccc1	103	-9	-4	97	0.65	-7	nt
COc1ccc(Cn2nnnc2C(c2cc3cc(C)ccc3[nH]c2=O)N2CCN(C)CC2)cc1 (centres undefined)	nt	nt	5	nt	-3	-5	0.076
COc1ccc([N+](=O)[O-])cc1NC(=O)C1CCCCC1C(=O)O (centres undefined)	97	-75	0	104	0.29	-4	nt
CCN1CCN(C(=O)/C(C#N)=C/c2ccc(OC(F)F)cc2)CC1	nt	36	0	nt	-3.6*	12	0.047*
CC1=C(C(=O)OCC(Cl)(Cl)Cl)N2C(=O)C(NC(=O)Cc3ccccc3)C2SC1 (centres undefined)	nt	nt	3	nt	-3.1*	-4	0.061*
CCC(C)(C)C1CCc2c(sc(NC(=O)c3ccccc3C(=O)O)c2C#N)C1 (centres undefined)	nt	nt	-10	nt	nt	nt	0.11*
CC(C)C1C(c2ccccc2)N(C)C(c2ccccc2)CC1(O)c1ccccc1 (centres undefined)	26	nt	-1	25	-1.4	40	nt
O=C1N/C(=C/c2ccc(N3CCOCC3)o2)C(=O)N1c1ccccc1	70	21	6	60	-3.4*	0	0.049*
COc1ccc(CCNc2oc(COc3ccccc3Cl)nc2C#N)cc1OC	76	nt	-8	72	nt	8	0.067*
CN(C)c1ccc(/C=C(\C#N)C(=O)Nc2nc3c(s2)CCN(Cc2ccccc2)C3)cc1	55	-75	-4	68	nt	6	nt
O=C(Nc1ccc(Cl)cc1)N1N=CCC1c1ccccc1 (centres undefined)	nt	nt	-2	nt	-3.1*	nt	0.064*
CSc1ccccc1-n1nnnc1SCC(=O)Nc1ccccc1C	95	nt	3	84	-0.045	19	nt
CCn1c(SCc2cc(=O)[nH]c3ccccc23)nnc1C1CC1	98	nt	0	98	0.21	-5	nt
COc1ccc2nc(N3C(=O)CNC3=S)sc2c1	nt	nt	5	nt	1.2	nt	nt
